From PubChem BioAssay (NCI)
About 83,000 compounds went through this panel and 20% of them were active in at least one assay; those are over-represented in the sample as a whole.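 Treatment: one concentration, 48 hours, 96-well format. Scoring: percent growth, with anything below 10 considered active.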 Active and inactive are the calls of the source.

What was measured:
Assay in all cases: NCI-60 one-dose screen, 48 h (100 = growth as untreated, 0 = no growth, -100 = all killed)
Settings in all cases: 10 µM unless noted
DU-145 prostate = test system: DU-145 prostate
K-562 leukemia = test system: K-562 leukemia
MALME-3M melanoma = test system: MALME-3M melanoma
MDA-MB-231 breast = test system: MDA-MB-231 breast
RXF 393 renal = test system: RXF 393 renal
SF-268 CNS = test system: SF-268 CNS
SF-295 CNS = test system: SF-295 CNS
SF-539 CNS = test system: SF-539 CNS
UACC-257 melanoma = test system: UACC-257 melanoma
M14 melanoma = test system: M14 melanoma
HCT-15 colon = test system: HCT-15 colon
HT29 colon = test system: HT29 colon
SNB-75 CNS = test system: SNB-75 CNS
SNB-19 CNS = test system: SNB-19 CNS
U251 CNS = test system: U251 CNS
PC-3 prostate = test system: PC-3 prostate
SK-MEL-5 melanoma = test system: SK-MEL-5 melanoma
UACC-62 melanoma = test system: UACC-62 melanoma
LOX IMVI melanoma = test system: LOX IMVI melanoma
SK-MEL-28 melanoma = test system: SK-MEL-28 melanoma

Measured: growth

O=C(S)CNC(=O)c1ccccc1
inactive: DU-145 prostate 98.8% | K-562 leukemia 95.1% | MALME-3M melanoma 84.2% | MDA-MB-231 breast 97.6% | RXF 393 renal 92.7% | SF-268 CNS 86.5% | SF-295 CNS 111% | SF-539 CNS 93.4% | UACC-257 melanoma 98% | M14 melanoma 95.9% | HCT-15 colon 112% | HT29 colon 99.5% | SNB-75 CNS 96.3% | SNB-19 CNS 94.9% | U251 CNS 95.3% | PC-3 prostate 91.2% | SK-MEL-5 melanoma 99.7% | UACC-62 melanoma 106% | LOX IMVI melanoma 98.2% | SK-MEL-28 melanoma 104%

O=C(Nc1c2ccccc2nc2ccccc12)c1ccccc1CN1C(=O)c2ccccc2C1=O
inactive: DU-145 prostate 27.3% | K-562 leukemia 22.8% | MALME-3M melanoma 31.2% | MDA-MB-231 breast 34.3% | RXF 393 renal 43.9% | SF-268 CNS 34.3% | SF-295 CNS 31.7% | SF-539 CNS 21.6% | UACC-257 melanoma 38.5% | M14 melanoma 21% | HCT-15 colon 19.2% | HT29 colon 11.2% | SNB-75 CNS 60.1% | SNB-19 CNS 32.9% | U251 CNS 27.1% | PC-3 prostate 37.2% | SK-MEL-5 melanoma 39.5% | UACC-62 melanoma 58.8% | LOX IMVI melanoma 22% | SK-MEL-28 melanoma 56.7%

CCOC(=O)c1sc2ncc(-c3ccc(C)cc3)n2c1C
inactive: DU-145 prostate 97.5% | K-562 leukemia 79.4% | MALME-3M melanoma 84.2% | MDA-MB-231 breast 85.6% | RXF 393 renal 107% | SF-268 CNS 106% | SF-295 CNS 96.7% | SF-539 CNS 93.8% | UACC-257 melanoma 98.3% | M14 melanoma 87.1% | HCT-15 colon 90.1% | HT29 colon 93.1% | SNB-75 CNS 74.7% | SNB-19 CNS 94.5% | U251 CNS 96.2% | PC-3 prostate 81% | SK-MEL-5 melanoma 95.1% | UACC-62 melanoma 72.6% | LOX IMVI melanoma 85.2% | SK-MEL-28 melanoma 102%

COc1cc(Nc2cn[nH]c2-c2ccc(Cl)cc2)cc(OC)c1OC
inactive: DU-145 prostate 108% | K-562 leukemia 36.4% | MALME-3M melanoma 38.1% | MDA-MB-231 breast 49.4% | RXF 393 renal 51.5% | SF-268 CNS 77% | SF-295 CNS 66.4% | SF-539 CNS 43.4% | UACC-257 melanoma 71.3% | HCT-15 colon 35.9% | HT29 colon 15% | SNB-19 CNS 56% | U251 CNS 35.3% | PC-3 prostate 56.4% | SK-MEL-5 melanoma 39.1% | UACC-62 melanoma 23.2% | LOX IMVI melanoma 41.6% | SK-MEL-28 melanoma 46.2%
active: M14 melanoma 8.84% | SNB-75 CNS -9.76%

CC1(C)C2CC1C1(/C=N\Nc3ccccc3)C(C2)C(C#N)(C#N)C1(C#N)C#N (stereo not given)
inactive: DU-145 prostate 101% | K-562 leukemia 84.9% | MALME-3M melanoma 97.7% | MDA-MB-231 breast 75.8% | RXF 393 renal 103% | SF-268 CNS 86.3% | SF-295 CNS 104% | SF-539 CNS 107% | UACC-257 melanoma 98.9% | M14 melanoma 83.6% | HCT-15 colon 87.3% | HT29 colon 102% | SNB-75 CNS 91.4% | SNB-19 CNS 96.2% | U251 CNS 94.8% | PC-3 prostate 72.2% | SK-MEL-5 melanoma 94.4% | UACC-62 melanoma 58.5% | LOX IMVI melanoma 52.2% | SK-MEL-28 melanoma 106%

Cc1nc(S(=O)(=O)c2ccccc2)c(S(=O)(=O)Cc2ccc([N+](=O)[O-])cc2)o1
inactive: DU-145 prostate 91.3% | K-562 leukemia 80.1% | MALME-3M melanoma 95.2% | MDA-MB-231 breast 98.1% | RXF 393 renal 93.2% | SF-268 CNS 89.2% | SF-295 CNS 114% | SF-539 CNS 104% | UACC-257 melanoma 85.4% | M14 melanoma 86.3% | HCT-15 colon 82.5% | HT29 colon 91.2% | SNB-75 CNS 72.9% | SNB-19 CNS 92.5% | U251 CNS 98.8% | PC-3 prostate 87.9% | SK-MEL-5 melanoma 95.9% | UACC-62 melanoma 79.8% | LOX IMVI melanoma 89.6% | SK-MEL-28 melanoma 103%

Cc1ccc(C(=O)NCCNc2nccc(-c3c(-c4cccc(F)c4)nc4sccn34)n2)cc1
active: SNB-75 CNS -1.5%
inactive: DU-145 prostate 62.9% | K-562 leukemia 48.7% | MALME-3M melanoma 47.3% | MDA-MB-231 breast 72.5% | RXF 393 renal 39.9% | SF-268 CNS 60% | SF-295 CNS 62.5% | SF-539 CNS 90.1% | UACC-257 melanoma 75.1% | M14 melanoma 44% | HCT-15 colon 38.9% | HT29 colon 35.9% | SNB-19 CNS 69.5% | U251 CNS 62% | PC-3 prostate 56.2% | SK-MEL-5 melanoma 37.6% | UACC-62 melanoma 23.7% | LOX IMVI melanoma 39.4% | SK-MEL-28 melanoma 65%

N[C@@H](Cc1ccccc1)[C@@H](O)C(=O)NCc1ccc(F)cc1
inactive: DU-145 prostate 110% | K-562 leukemia 97% | MALME-3M melanoma 107% | MDA-MB-231 breast 100% | RXF 393 renal 118% | SF-268 CNS 95.7% | SF-295 CNS 95.5% | SF-539 CNS 105% | UACC-257 melanoma 107% | M14 melanoma 101% | HCT-15 colon 103% | HT29 colon 110% | SNB-75 CNS 90.1% | SNB-19 CNS 97.6% | U251 CNS 104% | PC-3 prostate 106% | SK-MEL-5 melanoma 102% | UACC-62 melanoma 94.5% | LOX IMVI melanoma 105% | SK-MEL-28 melanoma 108%

c1ccc2cc(C[n+]3ccn(CCCCCCn4cc[n+](Cc5ccc6ccccc6c5)c4)c3)ccc2c1
inactive: DU-145 prostate 65.9% | K-562 leukemia 28.3% | MALME-3M melanoma 11.2% | MDA-MB-231 breast 84.1% | RXF 393 renal 87.4% | SF-268 CNS 55.6% | SF-295 CNS 48.3% | SF-539 CNS 56.3% | UACC-257 melanoma 61.9% | M14 melanoma 69.9% | HCT-15 colon 96.4% | HT29 colon 22.8% | SNB-75 CNS 26.7% | SNB-19 CNS 48.8% | U251 CNS 34.4% | PC-3 prostate 65.4% | SK-MEL-5 melanoma 42.3% | UACC-62 melanoma 50.1% | LOX IMVI melanoma 66.8% | SK-MEL-28 melanoma 63.4%

COc1ccc(OC)c(/C=C/C(=O)N/N=C/c2ccccc2)c1
inactive: DU-145 prostate 72.5% | K-562 leukemia 21.2% | MALME-3M melanoma 59% | MDA-MB-231 breast 71.8% | RXF 393 renal 45.4% | SF-268 CNS 60.7% | SF-295 CNS 48.5% | SF-539 CNS 51.8% | UACC-257 melanoma 51.3% | M14 melanoma 27.8% | HCT-15 colon 42% | HT29 colon 20.7% | SNB-75 CNS 41.1% | SNB-19 CNS 47.9% | U251 CNS 43.5% | PC-3 prostate 63.5% | SK-MEL-5 melanoma 30.8% | UACC-62 melanoma 61% | LOX IMVI melanoma 42.1% | SK-MEL-28 melanoma 65.5%

COc1nc2ccccc2cc1-c1nc2c(cnn2-c2ccc(Br)cc2)c(=O)[nH]1
inactive: DU-145 prostate 24.5% | K-562 leukemia 16.3% | MALME-3M melanoma 52.6% | MDA-MB-231 breast 66.9% | SF-268 CNS 41.3% | SF-295 CNS 16.9% | UACC-257 melanoma 46.9% | HCT-15 colon 24% | SNB-19 CNS 21.5% | U251 CNS 15.7% | PC-3 prostate 13.6% | UACC-62 melanoma 24.9% | LOX IMVI melanoma 31.7% | SK-MEL-28 melanoma 43.4%
active: RXF 393 renal -7.26% | SF-539 CNS -31.7% | M14 melanoma -7.56% | HT29 colon 8.03% | SNB-75 CNS -12.9% | SK-MEL-5 melanoma 5.23%

Cc1ccc(C(=O)NN2C(=O)CSC2c2ccc(Cl)cc2)cn1 (stereo not given)
inactive: DU-145 prostate 125% | K-562 leukemia 89.8% | MALME-3M melanoma 140% | MDA-MB-231 breast 88.8% | RXF 393 renal 95.2% | SF-268 CNS 101% | SF-295 CNS 66.9% | SF-539 CNS 101% | UACC-257 melanoma 110% | M14 melanoma 97.8% | HCT-15 colon 90.1% | HT29 colon 105% | SNB-75 CNS 95.8% | SNB-19 CNS 85.6% | U251 CNS 93.3% | PC-3 prostate 87.5% | SK-MEL-5 melanoma 99.2% | UACC-62 melanoma 93.5% | LOX IMVI melanoma 97.4% | SK-MEL-28 melanoma 90.8%

COc1ccc(-c2c(C(=O)NS(C)(=O)=O)n(Cc3cccc(C(F)(F)F)c3)c3ccccc23)cc1
inactive: DU-145 prostate 100% | K-562 leukemia 87.7% | MALME-3M melanoma 76.8% | MDA-MB-231 breast 95.5% | RXF 393 renal 111% | SF-268 CNS 95% | SF-295 CNS 89.8% | SF-539 CNS 98.3% | UACC-257 melanoma 95.2% | M14 melanoma 94.6% | HCT-15 colon 79.3% | HT29 colon 97.5% | SNB-75 CNS 85.1% | SNB-19 CNS 93.2% | U251 CNS 91% | PC-3 prostate 70.7% | SK-MEL-5 melanoma 83% | UACC-62 melanoma 88.4% | LOX IMVI melanoma 89.7% | SK-MEL-28 melanoma 99.1%

COc1ccc(C2=Nn3c(nnc3-c3cc(Cl)cc(Cl)c3Cl)SC2)cc1
active: DU-145 prostate 6.93% | K-562 leukemia 2.96% | SF-295 CNS 0.025% | SF-539 CNS -8.32% | M14 melanoma -45.3% | HT29 colon -28.8% | SK-MEL-5 melanoma -13.5%
inactive: MALME-3M melanoma 37.2% | MDA-MB-231 breast 10.3% | RXF 393 renal 14.4% | SF-268 CNS 22.6% | UACC-257 melanoma 37% | HCT-15 colon 12.1% | SNB-75 CNS 22.7% | SNB-19 CNS 14.3% | U251 CNS 18.5% | PC-3 prostate 18.1% | UACC-62 melanoma 41.1% | LOX IMVI melanoma 23.7% | SK-MEL-28 melanoma 47.7%

CC1=C(SCCC(=O)OC(C[Se]C2=C(C)C(=O)c3ccccc3C2=O)C(=O)NC(C)(C)C)C(=O)c2ccccc2C1=O (stereo not given)
active: DU-145 prostate -99% | K-562 leukemia 7.31% | MALME-3M melanoma -74.9% | MDA-MB-231 breast -58% | RXF 393 renal -89.1% | SF-268 CNS -96.2% | SF-295 CNS -30.9% | SF-539 CNS -99.8% | UACC-257 melanoma -88.1% | M14 melanoma -84.1% | HCT-15 colon 1.48% | HT29 colon -5.09% | SNB-75 CNS -95.9% | SNB-19 CNS -92.6% | U251 CNS -69% | PC-3 prostate -64% | SK-MEL-5 melanoma -99.4% | UACC-62 melanoma -91.2% | LOX IMVI melanoma -52.2% | SK-MEL-28 melanoma -96%
